The values that follow come from ChEMBL document CHEMBL3433997, “St. Jude Leishmania screening dataset” (2016).

Molecules are shown by their SMILES.

The target of this experiment is Glucose transporter (Leishmania mexicana) (UniProt O61059). Put plainly: ST_JUDE_LEISH: Cytotoxicity at 2uM final concentration against transgenic Leishmania Mexicana promastigotes LmGT2 that are glucose transport deficient and complemented with the L. Mexicana glucose transporter 2. Activity is measured by DNA content using SYBR green in vitro. In kind it is functional.
As for `COc1ccccc1CCNc1nc(C)cc(N[C@@H](CC(C)C)C(=O)NCc2cccc(F)c2)n1`, the inhibition came to 8.86%.

For the compound `CCN(C(=O)c1ccc(NC(=O)c2cccs2)cc1)c1nc2c(C)cccc2s1`, the inhibition is 2.9%.

As to `COCCN1CCN(Cc2ccc(-c3ccc(-c4nc5cccc(C)c5[nH]4)s3)cc2)CC1`, the inhibition stood at 4.87%.

Consider `O=C(OCc1ccccc1)N1CCc2c([nH]c3ccccc23)C1CCC(F)(F)F` (stereo not given), for which the inhibition was found to be 0.12%.

Consider `COc1cc(C=C(C2=NC(=O)CS2)c2nc3cccnc3n2C)ccc1O`, for which the inhibition worked out at 4.82%.

For the compound `COc1cccc(CNC(=O)c2ccnc(-c3ccc(CNCCOc4ccccc4)cc3)c2)c1`, the inhibition was 1.51%.

On to `COc1ccc2nc3cc(Cl)ccc3c(Nc3ccc(Oc4ccc(Nc5c6ccc(Cl)cc6nc6ccc(OC)cc56)cc4)cc3)c2c1`, for which the inhibition amounted to 1.3%.

As to `O=C(Nc1ccc2c(ccn2C2CCCN(Cc3cc(F)cc(F)c3F)CC2)c1)c1ccco1` (stereo not given), the inhibition came to 2.17%.

Turning to `COc1ccc(N2CCN(CCCCNC(=O)c3ccc(NC(=O)c4cc(C(F)(F)F)cc(C(F)(F)F)c4)cc3)CC2)cc1OC`, the inhibition is 2.71%.

Take `COc1cc2nc(N3CCC(CNC(=O)c4ccc(-c5ccc(Cl)cc5)cc4)CC3)nc(N)c2cc1OC`: the inhibition was 9.81%.

`O=C(C=Cc1ccc(C(=O)Nc2ccc(C3=NCCN3)cc2)cc1)Nc1ccc(C2=NCCN2)cc1`: the inhibition was 5.13%.

Regarding `COC(=O)C1=C(C)NC2=C(C(=O)CC(c3ccc(OC)c(OC)c3)C2)C1c1cccc(O)c1` (stereo not given), the inhibition was determined as 3.82%.

`CCOC(=O)c1cnc2c(OC)cc(OC)c(Cl)c2c1Nc1cccc(C)c1`: the inhibition is 4.43%.

`COc1c(C2CCN(CCCCNC(=O)c3cc(-c4ccc(Cl)cc4)oc3C)CC2)ccc2c1CCCC2`: the inhibition stood at 5.26%.

With `O=C(/C=C/c1ccc(C(F)(F)F)cc1)NCCCCCN1CCC(c2c[nH]c3ccccc23)CC1`, the inhibition worked out at 0%.

Consider `O=C(COc1cnc2ccccc2n1)Nc1ccccc1Sc1ccc(Cl)cc1`, for which the inhibition was found to be 3.2%.

`CO/C(=C\C=C\c1cc2cc(Cl)c(Cl)cc2[nH]1)C(=O)NCCCN1CCN(c2cccc(O)c2)CC1`: the inhibition turned out to be 11.8%.

In the case of `Cc1ccc(CNC(=O)c2cc3c(=O)n4ccccc4nc3n(CCCN3CCOCC3)c2=N)cc1`, the inhibition stood at 7.61%.

`COc1cc(-c2ccc3c(-c4ccc(C(=O)N5CCN(C)CC5)cc4)n[nH]c3n2)cc(OC)c1OC`: the inhibition worked out at 5.3%.

`Fc1ccc2[nH]c(-c3ccc(-c4ccc(CN5CCCCC5)cc4)s3)nc2c1`: the inhibition came to 1.79%.

In the case of `c1csc(-c2ccc3c(c2)CC(NCc2c[nH]c4cnccc24)C3)c1` (stereo not given), the inhibition came to 5.84%.

On to `COc1ccccc1N1CCN(CCCCNC(=O)c2ccc(NC(=O)c3ccc4ccccc4c3)cc2)CC1`, for which the inhibition was -0.43%.

Regarding `COCCN1CCC(N(Cc2ccc(-c3ccc(OC(F)(F)F)cc3)cc2)C(=O)Cn2c(CCc3cccc(F)c3F)cc(=O)c3ccccc32)CC1`, the inhibition turned out to be 4.4%.

In the case of `Cc1cccc2nc(-c3ccc(-c4cccc(CNCc5ccc(S(C)(=O)=O)cc5)c4)s3)[nH]c12`, the inhibition worked out at 9.52%.

`CCN(CCNS(C)(=O)=O)c1ccc(N)c(C)c1`: the inhibition worked out at 1.72%.

`Cc1cccc2nc(-c3ccc(-c4ccc(CN5CCCC(O)C5)cc4)cc3)[nH]c12` (stereo not given): the inhibition turned out to be 19.8%.

As for `O=C(Nc1cccc([N+](=O)[O-])c1)Nc1ccc(Cl)c(C(F)(F)F)c1`, the inhibition turned out to be 0.73%.

With `COc1ccc(CCNCCCCCCNCCc2ccc(Cl)c3ccccc23)cc1OC`, the inhibition was 2.66%.

Take `Cc1cc(NC(=O)Nc2cccc(Cl)c2Cl)c2ccccc2n1`: the inhibition came to 2.66%.

`Nc1ccc(-c2nc3cc(Oc4ccc5[nH]c(-c6ccc(N)cc6)nc5c4)ccc3[nH]2)cc1`: the inhibition is -0.55%.

For the compound `c1ccc(-c2csc(Nc3nc4cc5c(cc4s3)OCO5)n2)nc1`, the inhibition was -1.72%.

On to `Cc1cccc2nc(-c3cccc(-c4cccc(NC(=O)C(C)CN(C)C)c4)c3)[nH]c12` (stereo not given), for which the inhibition is 2.3%.

Turning to `Cc1cccc2nc(-c3ccc(-c4ccc(CNC(C)C)cc4)cc3)[nH]c12`, the inhibition was determined as 15.7%.

As for `Cc1ccc(F)cc1-c1cc(N2CCCN(C(=O)c3ccc(Br)o3)CC2)ncn1`, the inhibition was -0.08%.

Consider `O=C(Nc1cccc(-c2cccc(-c3nc4ccccc4[nH]3)c2)c1)c1ccncc1`, for which the inhibition was 0.44%.

For `CC1CN(CC(O)Cn2c3ccc(Br)cc3c3cc(Br)ccc32)CC(C)O1` (stereo not given), the inhibition stood at 3.29%.

On to `Cc1ccc(C)c(NC(=O)NC2CCN(c3ccnc(Nc4ccc(F)cc4)n3)C2)c1` (stereo not given), for which the inhibition is -1.79%.

With `Cc1ccc(Cn2nc(N3CCNCC3)ccc2=O)cc1NC(=O)Nc1ccc(-c2ccccc2)cc1`, the inhibition is -1.04%.

Take `N=C(N)NN=Cc1cc2ccccc2c2ccccc12`: the inhibition is 4.16%.

For the compound `COc1cc2nc(N3CCC(CNC(=O)c4ccc(-c5ccc(C(F)(F)F)cc5)cc4)CC3)nc(N)c2cc1OC`, the inhibition was -0.23%.

What is called inhibition is the drop in the measured response relative to a control, in per cent.
